The list is not random: actives were taken first. Their share in the collection is about 19%.
IL1B secr inh = inflammasome signaling inhibition, IL-1 beta readout. activity change, % at 57.5 µM. THP-1 LPS/ATP IL-1B secretion, AlphaLISA, 16 h; stronger effect = lower value. 360,000 compounds, 4.7% hits; in the data active means activity change below about -50%; inconclusive means mostly about -30% to -49%; further: on the % scale 0 is the no-effect control and ±100 the full control effect
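THP-1 cells pretreated 1 hr with compounds (up to 57.5 uM final), then stimulated with LPS (250 ng/mL final) plus ATP (1.25 mM final); secreted IL-1B measured by AlphaLISA after 16 hr, decreased signal indicating inhibition.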
HepG2 viability = counter-screen for TGF-b inhibitors: cytotoxicity in HepG2 cells | HepG2 CAGA-GFP viability, ATP luminescence, 18 h | Potency, µM (series often up to 46.1 µM), for inactives: at the highest dose activity change, negative = cytotoxicity, hits mostly cytotoxic | 410,000 compounds, 0.76% hits | AID 588856; further: potency means the concentration at half of the fitted maximal effect
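CellTiter-Glo luminescence gave cytotoxicity after 18 hours at 37 degrees C. The cells were HepG2 CAGA-GFP in 1% FBS DMEM, stimulated with 500 pg/mL TGF-beta after compound addition. %Activity was normalised to no-cell wells (complete cell-killing) and DMSO (no toxicity), and curves were fitted and classified.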
DT40 TDP1 CPT = growth inhibition of DT40 Tdp1-/-;hTDP1 cells with camptothecin (screen for TDP1 inhibitors) | chicken DT40 Tdp1-/-;hTDP1 cells + 20 nM CPT, ATP luminescence, 48 h | Potency, µM (series often up to 46.2 µM), for inactives: top-dose activity change, negative = growth inhibition, most hits filed as inhibitors | 420,000 compounds, 12% hits; further: potency means the concentration at half of the fitted maximal effect; on the % scale 0 is the no-effect control and ±100 the full control effect; nearly all actives have a fitted effect of over 55% in size
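Chicken DT40 Tdp1-/- cells stably complemented with human TDP1 were seeded at 400 cells/well in medium containing 20 nM camptothecin, exposed to pin-transferred compounds, and grown at 37 °C for at least 48 hr. Viability was read as ATP luminescence.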
TGFb SMAD3 inh = inhibitors of TGF-b signaling. HepG2 CAGA-GFP TGF-b/SMAD3 reporter, GFP fluorescence, 18 h; TGF-beta stimulated, 500 pg/mL final. Potency, µM (highest dose often 46.1 µM), for the others: at the highest dose activity, negative = inhibition, usual class: inhibitors. 410,000 compounds, 1.2% hits. AID 588855; further: potency means the concentration at half of the fitted maximal effect; on the % scale 0 is the no-effect control and ±100 the full control effect; nearly all actives have a fitted effect of over 65% in size
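Using HEPG2 CAGA-GFP reporter cells at 1000 cells/well, we pinned test compounds, stimulated with recombinant TGF-beta (500 pg/mL final) and measured total well GFP after 18 h.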
TDP1 cell noCPT = qHTS for Inhibitors of human tyrosyl-DNA phosphodiesterase 1 (TDP1): qHTS in cells in absence of CPT. 420,000 compounds, 15% hits. Potency, µM (highest dose often 46.2 µM), without a hit: top-dose activity change, negative = growth inhibition, actives largely listed as inhibitors. DT40 Tdp1-/- hTDP1 cells, no CPT, ATP luminescence, 48 h; further: potency means the concentration at half of the fitted maximal effect; on the % scale 0 is the no-effect control and ±100 the full control effect; nearly all actives have a fitted effect of over 55% in size
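Camptothecin absent (DMSO only). Human TDP1-complemented DT40 knockout cells, 400 cells/well, 37 °C for minimum 48 hr; ATP measured via CellTiter-Glo, 30 min dark incubation, luminescence.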
S-ASM inh = inhibitors of human secretory acid sphingomyelinase | Potency, µM (top dose mostly 57.5 µM), for inactives: at the highest dose activity change, negative = inhibition, hits mostly inhibitors | P17405 | 340,000 compounds, 0.006% hits | placental ASM, HMU-PC fluorogenic substrate, 60 min; further: potency means the concentration at half of the fitted maximal effect
Target sequence (P17405 47-631 limits assumed): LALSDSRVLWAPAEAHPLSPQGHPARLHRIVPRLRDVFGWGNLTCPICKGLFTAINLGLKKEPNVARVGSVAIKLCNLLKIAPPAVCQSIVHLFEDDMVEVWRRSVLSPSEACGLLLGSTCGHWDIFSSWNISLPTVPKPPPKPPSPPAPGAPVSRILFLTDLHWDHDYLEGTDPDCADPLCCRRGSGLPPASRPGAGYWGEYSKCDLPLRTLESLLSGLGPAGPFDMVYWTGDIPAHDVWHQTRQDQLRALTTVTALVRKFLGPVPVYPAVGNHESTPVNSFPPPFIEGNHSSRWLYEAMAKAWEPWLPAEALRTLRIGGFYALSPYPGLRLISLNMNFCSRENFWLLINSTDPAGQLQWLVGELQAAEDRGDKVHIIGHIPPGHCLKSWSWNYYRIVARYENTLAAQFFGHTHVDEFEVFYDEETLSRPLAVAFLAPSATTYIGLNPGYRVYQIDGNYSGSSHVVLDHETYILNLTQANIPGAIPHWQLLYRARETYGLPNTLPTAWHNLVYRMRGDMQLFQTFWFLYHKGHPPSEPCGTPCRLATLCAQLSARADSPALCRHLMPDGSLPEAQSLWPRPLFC
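Human placenta-derived ASM enzyme was preincubated with compound for 10 minutes at room temperature, then given fluorogenic substrate HMU-PC0 (9 uM final) for 60 minutes at 37 °C; a pH 10 stop preceded fluorescence reading at Ex 386/Em 447 nm.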
* marks the source's active call; other numbers are inactive results; ? = inconclusive; · = not tested or not shown; ! = not confirmed by another sample; [ ] = remark or other dose. Unless noted, the call rests on the fitted dose curve; in most records, active means well fitted curve in the direction sought with a large enough effect; inconclusive means small, poorly fitted or top-dose-only effect, or another doubt; inactive means no such curve, though single readings can be large; an effect the other way counts as inactive or inconclusive.

SMILES	IL1B secr inh	HepG2 viability	DT40 TDP1 CPT	TGFb SMAD3 inh	TDP1 cell noCPT	S-ASM inh
CCN1CCN(c2cc(C)c3cc(NC(=O)c4cc(OC)c(OC)c(OC)c4)ccc3n2)CC1	·	-56.3%	?	-8.4%	?	·
CC1CCCC(C)N1C(=O)Cn1cc(C#N)c2ccccc21 (centres undefined)	34.0	-12.5%	-4.8%	-5.4%	-18.5%	1.7%
CCOC(=O)c1c(C)[nH]c(C2=NNC(=Nc3ccccc3OC)SC2)c1C	-62.2*	-0.1%	?	-11.8%	18.4µM*	-5.7%
COC(=O)c1ccccc1S(=O)(=O)N1CCn2cccc2C1C (centres undefined)	-78.3*	19.9%	-13.7%	-3.8%	-7.3%	6.2%
C/C(=N\NC(=O)c1ccc(O)cc1)c1ccc(N2CCOCC2)cc1	7.9	8.3%	0.6%	13.0%	-1.4%	4.1%
CCOC(=O)N1CCN(S(=O)(=O)c2ccc(C(=O)N(CCCN(C)C)c3nc4ccc(CC)cc4s3)cc2)CC1	-61.8*	-13.4%	?	0.0%	?	-10.6%
Cc1ccc(CNc2ncc(-c3ccc4c(c3)OCO4)n2C)cc1	-9.0	-27.5%	?	-16.9%	20.6µM*	0.7%
C#CCN1C=CC(=O)[C@@H](OC(=O)NCCC)[C@H]1c1ccccc1Br	-14.9	0.8%	-26.5%	-10.8%	-11.3%	3.5%
O=C(/C=C/C(Cl)(Cl)Cl)Nc1ccc(Cl)cc1	-103.5*	12.6µM*	4.61µM*	?	5.17µM*	-3.5%
COc1cc(NC(=O)CN2C(=O)CCc3cc(Br)ccc32)cc(OC)c1OC	·	-8.9%	?	1.6%	?	·
CCCOc1cccc(C2c3c(oc4ccc(F)cc4c3=O)C(=O)N2c2nc(C)c(C(C)=O)s2)c1 (centres undefined)	·	-4.4%	13µM*	3.0%	14.6µM*	·
COc1c(F)c(F)c(C(=O)Nc2cccc(Cl)c2N2CCOCC2)c(F)c1F	-2.6	-1.1%	14.6µM*	?	20.6µM*	-1.3%
CCc1ccc2[nH]c(=O)c(CN(Cc3ccccc3)C(=O)Nc3ccccc3OC)cc2c1	-58.5*	-24.3%	?	-22.7%	?	-10.3%
Cc1noc(C)c1NC(=O)Nc1ccc2c(c1)C(=O)N([C@H](C)CO)C[C@H](C)[C@@H](CN(C)S(=O)(=O)c1c(C)noc1C)O2	15.4	-18.1%	1.3%	-0.8%	-3.6%	-0.5%
O=C(C[C@H]1C[C@H](C(=O)N2CCCCC2)[C@@]2(CCc3ccccc3)c3[nH]c4cc(-c5ccco5)ccc4c3CCN2C1=O)NCc1ccco1	-50.6*	-3.8%	?	-32.4%	?	?
COCc1ccc(-c2c(-c3cc(OC)cc(OC)c3)oc(=O)c3cc(OC)c(OC)cc23)cc1	0.0	6.4%	16.4µM*	4.0%	20.6µM*	-2.5%
Cc1nnc(N2CCN(C(=O)NCCC(C)C)CC2)c2nn(-c3ccc(Cl)cc3)c(C)c12	·	2.0%	-3.4%	-4.3%	-19.0%	·
COc1ccc(C)cc1NC(=O)COC(=O)c1ccccc1SCC(=O)N1CCCC1	-1.0	-0.1%	?	?	?	1.7%
CCOC(=O)c1c(N2C(=O)Nc3ccccc3N2O)n[nH]c1-c1cccc(OC)c1	14.7	-1.4%	-0.5%	5.6%	18.5%	0.3%
Cn1ccnc1SCC(=O)c1c[nH]c2ccccc12	12.4	-12.8%	-20.6%	-11.4%	-14.6%	1.8%
Cc1cc(C(=O)O)ccc1[C@H](N)C(=O)O	·	·	-2.0%	·	-18.9%	·
COc1cc(NC(=O)C2CCC(CNc3c(N4CCC(C)CC4)c(=O)c3=O)CC2)cc(OC)c1 (centres undefined)	-62.3*!	-0.3%	?	-19.6%	-7.0%	-0.9%
CCOCCCNC(=O)/C(C#N)=C/c1ccc([N+](=O)[O-])o1	-110.8*	-4.7%	1.3µM*	-27.4%	1.84µM*	345.1%
CCOC(=O)C1CCCN(C(=O)c2sc(-c3ccccc3)nc2C)CC1 (centres undefined)	0.0	-3.9%	?	1.1%	14.6µM*	·
Cc1ccc(C(=O)N2CCN(c3ccccc3)CC2)cc1NC(=O)c1nsc2ccccc12	·	10.0%	20.6µM*	-7.5%	?	·
SMILES	IL1B secr inh	HepG2 viability	DT40 TDP1 CPT	TGFb SMAD3 inh	TDP1 cell noCPT	S-ASM inh
COc1cccc(S(=O)(=O)N(C)C[C@@H]2Oc3cc(Br)ccc3S(=O)(=O)N([C@@H](C)CO)C[C@@H]2C)c1	-11.0	-18.3%	?	2.7%	25.9µM*	·
CCCC(C(=O)NCCC(C)C)N(Cc1ccccc1Cl)C(=O)c1snc(C(N)=O)c1N (centres undefined)	15.2	9.4%	?	?	?	262.5%
O=C(COC(=O)c1ccc(F)c(S(=O)(=O)N2CCOCC2)c1)NCCc1ccccc1	-17.3	-9.4%	-12.1%	-8.5%	-3.5%	-5.1%
CC(=O)c1ccc(S(=O)(=O)N2CCN(CC(=O)NC(=O)NC3CCCCC3)CC2)cc1	-8.6	2.4%	-23.9%	-5.1%	?	2.4%
CC(C)C[C@H](NC(=O)OC(C)(C)C)c1nnc(SCc2ccccc2)o1	-18.5	2.2%	?	0.0%	23.1µM*	0.9%
O=C(COC(=O)CCC1CCCC1)Nc1cccc(S(=O)(=O)N2CCOCC2)c1	-87.4*	-22.4%	-20.4%	17.7%	-27.5%	-3.5%
COC(=O)c1sc(N2C(=O)c3oc4ccccc4c(=O)c3C2c2cccs2)nc1C (centres undefined)	-7.1	-25.6%	18.4µM*	-2.1%	16.4µM*	2.6%
Oc1ccc(Br)cc1-c1cc(-c2ccc(Cl)cc2)n[nH]1	-14.4	-66.3%	20.6µM*	?	?	-2.8%
O=C(CN1CCN(c2ccccc2O)CC1)Nc1ccc(S(=O)(=O)N2CCCCCC2)cc1	-15.0	-16.6%	?	18.6%	?	-0.8%
Cc1c([N+](=O)[O-])c(C(=O)NC2CCCCC2)nn1C	30.4	-7.9%	-6.5%	-15.0%	9.3%	-0.7%
Cc1ncc2c(c1CNC(=O)c1ccc3c(c1)OCO3)CCN(C(=O)c1csc3c1CCCC3)C2	·	·	-4.4%[9.04 µM]	·	-12.8%	·
CC(=O)c1ccc(N(C(=O)CNC(=O)c2ccco2)C(C(=O)NC2CCCC2)c2cccnc2)cc1 (centres undefined)	-3.4	-0.5%	5.7%	?	9.3%	-0.6%
COc1cccc(/C=N/NC(=O)c2ccc([N+](=O)[O-])cc2Cl)c1O	68.6	-23.5%	4.61µM*	?	4.61µM*	-0.9%
Cc1nc(C)c(C(=O)NCCC(c2ccccc2)c2ccccc2)o1	30.2	-27.2%	?	-21.7%	11.6µM*	-1.4%
Cc1ccc(-c2cc(C(F)(F)F)n3ncc(C(=O)N4CCCc5ccccc54)c3n2)cc1	2.5	-0.4%	-27.7%	3.7%	-10.2%	1.4%
COc1cccc(NS(=O)(=O)c2ccc3[nH]cc(C(=O)NCCc4ccc(C)cc4)c(=O)c3c2)c1	·	-26.7%	14.6µM*	-2.4%	16.4µM*	·

Compound activity from PubChem BioAssay.
